Reference: PubChem BioAssay AID1159580 (chemical genetic matrix, 2015)
Hit rate of the full screen: of about 5,500 compounds, about 2,000 (36%) were called active. Inconclusive results (about 18%) are left out. No stated cut-off is given here; in the data, active means normalized growth mostly below about 0.91 (no sharp cut-off); inconclusive means no clear call, values can overlap the other calls; inactive means mostly above about 0.92. The list shows a part of the results.

Test: chemical genetic growth profiling, strain panel (AID 1159580);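 further: tested at 20 µM; growth read once vehicle control cultures reached saturation at 30 °C; 1 = growth at the plate median or of vehicle wells; lower values mean less growth of the strain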
Details: S. cerevisiae deletion strains, growth OD
[1] = locus YGR078C, strain PAC10, active compounds read low
[2] = locus YJR075W, strain HOC1, active compounds read low
[3] = locus YNL153C, strain GIM3, active compounds read low
[4] = locus YNL322C, strain KRE1, active compounds read low
[5] = locus YAL013W, strain DEP1, active compounds read low
[6] = locus YBR229C, strain ROT2, active compounds read low
[7] = locus YDL101C, strain DUN1, active compounds read low
[8] = locus YDR150W, strain NUM1, active compounds read low
[9] = locus YEL061C, strain CIN8, active compounds read low
[10] = locus YHR030C, strain SLT2, active compounds read low
[11] = locus YHR087W, strain rtc3, active compounds read low
[12] = locus YJL187C, strain SWE1, active compounds read low
[13] = locus YJR043C, strain POL32, active compounds read low
[14] = locus YLR039C, strain RIC1, active compounds read low
[15] = locus YLR058C, strain SHM2 (second series), active compounds read low
[16] = locus YLR085C, strain ARP6, active compounds read low
[17] = locus YLR262C, strain YPT6, active compounds read low
[18] = locus YML094W, strain GIM5, active compounds read low
[19] = locus YMR219W, strain ESC1, active compounds read low
[20] = locus YMR263W, strain SAP30, active compounds read low
[21] = locus YNL128W, strain TEP1, active compounds read low
[22] = locus YNL298W, strain CLA4 (second series), active compounds read low
[23] = locus YNR030W, strain Alg12, active compounds read low
[24] = locus YPL055C, strain LGE1, active compounds read low
[25] = locus YPL241C, strain CIN2, active compounds read low
[26] = locus YPR135W, strain CTF4, active compounds read low

Measured: normalized growth

Brc1ccc([C@H]2CN3CCSC3=N2)cc1
inactive: locus YAL040C, strain CLN3, active compounds read low 1.01 | locus YER002W, strain NOP16, active compounds read low 1.03 | [1] 1.02 | [2] 0.983 | [3] 0.997 | locus YNL175C, strain NOP13, active compounds read low 1.01 | locus YNL197C, strain WHI3, active compounds read low 1.01 | locus YNL224C, strain SQS1, active compounds read low 1.01 | [4] 0.997 | locus YOR083W, strain WHI5 (second series), active compounds read low 1.02

Brc1cccc(C=NCc2ccccc2)c1
inactive: [8] 0.932 | [13] 0.954 | [15] 0.961 | [4] 0.983 | [24] 0.825
active: [5] 0.87 | [6] 0.843 | [7] 0.888 | locus YDL134C, strain PPH21, active compounds read low 0.765 | [9] 0.621 | [1] 0.847 | [10] 0.198 | [11] 0.788 | [12] 0.848 | [2] 0.719 | [14] 0.242 | [16] 0.333 | [17] 0.23 | [18] 0.656 | [19] 0.92 | [20] 0.883 | [21] 0.829 | [3] 0.921 | [22] 0.664 | [23] 0.761 | [25] 0.663 | [26] 0.366

Clc1cc(Cl)cc(C=NCc2ccccc2)c1
inactive: locus YAR019C, strain CDC15, active compounds read low 0.958 | locus YBL105C, strain PKC1, active compounds read low 0.946 | locus YBR135W, strain CKS1, active compounds read low 0.961 | locus YBR136W, strain MEC1, active compounds read low 0.957 | locus YBR160W, strain CDC28, active compounds read low 0.955 | locus YDL017W, strain CDC7, active compounds read low 0.951 | locus YDL028C, strain MPS1, active compounds read low 0.958 | [7] 0.964 | locus YDL108W, strain KIN28, active compounds read low 0.964 | locus YDL132W, strain cdc53, active compounds read low 0.959 | locus YDR052C, strain DBF4, active compounds read low 0.957 | locus YDR054C, strain cdc34, active compounds read low 0.95 | locus YDR226W, strain ADK1, active compounds read low 0.957 | locus YFL009W, strain cdc4, active compounds read low 0.961 | locus YFL029C, strain CAK1, active compounds read low 0.961 | locus YFR003C, strain YPI1, active compounds read low 0.95 | locus YFR028C, strain CDC14, active compounds read low 0.967 | locus YGR052W, strain FMP48, active compounds read low 0.627 | locus YHR082C, strain KSP1, active compounds read low 0.616 | locus YHR205W, strain SCH9, active compounds read low 0.621 | locus YIL147C, strain SLN1, active compounds read low 0.947 | locus YJL128C, strain PBS2, active compounds read low 0.93 | locus YJR016C, strain ILV3, active compounds read low 0.961 | locus YKL193C, strain SDS22, active compounds read low 0.956 | locus YMR001C, strain CDC5, active compounds read low 0.947 | locus YMR277W, strain FCP1, active compounds read low 0.966 | locus YNL006W, strain LST8, active compounds read low 0.95 | locus YNL161W, strain CBK1, active compounds read low 0.95 | locus YNL207W, strain RIO2, active compounds read low 0.963 | locus YNL222W, strain SSU72, active compounds read low 0.963 | locus YOL078W, strain AVO1, active compounds read low 0.965 | locus YOR119C, strain RIO1, active compounds read low 0.744 | locus YOR329C, strain SCD5, active compounds read low 0.946 | locus YPL209C, strain IPL1, active compounds read low 0.957 | locus YPR025C, strain CCL1, active compounds read low 0.953 | locus YPR106W, strain ISR1, active compounds read low 0.959 | locus YPR111W, strain DBF20, active compounds read low 0.957 | strain NNK1, active compounds read low 0.959 | strain TSCII, active compounds read low 0.954
active: locus YDL214C, strain PRR2, active compounds read low 0.665 | locus YDR477W, strain SNF1, active compounds read low 0.621 | locus YER123W, strain YCK3, active compounds read low 0.364 | locus YER133W, strain GLC7, active compounds read low 0.625 | locus YFR019W, strain FAB1, active compounds read low 0.501 | locus YGR040W, strain KSS1, active compounds read low 0.681 | locus YGR092W, strain DBF2, active compounds read low 0.222 | [10] 0.322 | locus YHR079C, strain IRE1, active compounds read low 0.27 | locus YJL095W, strain BCK1, active compounds read low 0.375 | locus YJL157C, strain FAR1, active compounds read low 0.458 | locus YJR066W, strain TOR1 (second series), active compounds read low 0.585 | locus YJR066W, strain TOR1, active compounds read low 0.433 | locus YKL048C, strain ELM1, active compounds read low 0.722 | locus YKL067W, strain YNK1, active compounds read low 0.58 | locus YKL101W, strain HSL1, active compounds read low 0.692 | locus YKL203C, strain TOR2, active compounds read low 0.691 | locus YLR113W, strain HOG1, active compounds read low 0.375 | locus YLR133W, strain CKI1, active compounds read low 0.525 | locus YLR403W, strain SFP1, active compounds read low 0.479 | locus YML070W, strain DAK1, active compounds read low 0.428 | locus YMR205C, strain PFK2 (second series), active compounds read low 0.652 | locus YNL020C, strain ARK1, active compounds read low 0.452 | locus YNL183C, strain NPR1, active compounds read low 0.549 | locus YNL307C, strain MCK1 (second series), active compounds read low 0.489 | locus YOL136C, strain PFK27, active compounds read low 0.328 | locus YOR061W, strain CKA2, active compounds read low 0.441 | locus YOR231W, strain MKK1, active compounds read low 0.364 | locus YPL031C, strain PHO85, active compounds read low 0.589 | locus YPL153C, strain RAD53, active compounds read low 0.534 | locus YPL204W, strain HRR25, active compounds read low 0.489 | locus YPL256C, strain CLN2, active compounds read low 0.303

O=C1c2ccccc2C2(c3ccccc3)NCCN12 (stereo not given)
inactive: [5] 1 | [6] 1.01 | locus YCL061C, strain MRC1, active compounds read low 0.987 | [7] 0.982 | [8] 0.989 | [9] 1.02 | [1] 1.01 | [10] 0.972 | [11] 0.993 | [12] 0.997 | [13] 0.956 | [2] 1.01 | [14] 0.976 | [15] 0.997 | [16] 1.04 | [17] 0.968 | [18] 1.04 | [19] 1 | [20] 1.01 | [21] 0.983 | [3] 1.01 | [22] 0.995 | [4] 0.996 | [23] 0.982 | [24] 1.04 | [25] 1.02 | [26] 0.957
